Source: PubChem BioAssay AID1080 (Emory University Molecular Libraries Screening Center, 2008)
Hit rate of the full screen: of about 1,300 compounds, about 640 (49%) were called active.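 How the source made its calls: active means cAMP induction above 50% in the main assay while under 30% in all four parallel counter assays; inactive means the rest.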 So high a share suggests a set chosen from earlier hits. These entries were drawn from the full list.

How the values were obtained:
[1] = cAMP induction in EP2, EP4, beta2-AR and parental cells, confirmation, counter-screen for EP2 modulator project, cell-based, five parallel assays, C6 glioma, HEK293 (AID 1080); details: cAMP HTRF induction
[2] = molecular target: Prostaglandin E2 receptor EP2 subtype (Homo sapiens) (UniProt P43116); test: as above; details: cAMP HTRF induction, stronger effect = higher value, screened at 20 µM (by protocol), percent of 1 uM PGE2 response, plus low (about EC15) PGE2 agonist
[3] = measured here: EP4 receptor counter-screen, percent of 1 uM PGE2 response, plus low (about EC15) PGE2 agonist
[4] = measured here: beta2 adrenergic HEK293 counter-screen
[5] = measured here: cAMP conditions counter-screen
[6] = measured here: parent C6 cells counter-screen

| SMILES | cAMP induction [1, 3] [%] | cAMP induction [1, 4] [%] | cAMP induction [1, 5] [%] | cAMP induction [1, 6] [%] | cAMP induction [2] |
| --- | --- | --- | --- | --- | --- |
| CC(C)Oc1ccc(Cc2n[nH]c(=S)n2Cc2ccccc2)cc1Cl | -4.47 | -10.4 | 0.63 | 2.28 | 40% (inactive) |
| Cc1cc(C#N)c(SCC(N)=O)nc1-c1ccc(F)cc1 | 9.53 | 7.22 | 2.14 | -4.05 | 50.9% (active) |
| Cc1nn2c(c1-c1ccccc1)N=C(c1ccco1)CC2c1ccccc1 (stereo not given) | -13.9 | -0.13 | 0.137 | 4.52 | 36.7% (inactive) |
| CC(=O)c1ccc2c(c1)c1ccccc1n2CC(C)C | 8.49 | 0.833 | 9.82 | 9.42 | 58.9% (active) |
| NC(=O)COc1ccc(C23CC4CC(CC(C4)C2)C3)cc1 | -2.42 | -18.4 | 7.34 | -0.99 | 64.6% (active) |
| FC(F)(F)c1cccc(-c2cc3ccccc3nc2N2CCCC2)c1 | 17.7 | -13 | -2.73 | -3.28 | 52.7% (active) |
| CCCc1cc(-c2n[nH]c(=S)n2Cc2ccccc2)cs1 | 1.9 | -7.59 | -4.47 | 1.74 | 37.8% (inactive) |
| Cc1ccc(Nc2cc(C)nc3c(C)ccc([N+](=O)[O-])c23)cc1 | -1.3 | 15.4 | 0.53 | -0.713 | 57.4% (active) |
| COC(=O)CSc1nc2c(c(C3CC=CCC3)c1C#N)CCC2 (stereo not given) | 1.11 | 7.56 | 3.4 | 4.46 | 69.8% (active) |
| Cc1ccc(-n2c(SCC(=O)Nc3ccc4c(c3)OCO4)nnc2-c2ccoc2C)cc1 | 7.89 | -0.777 | -1.2 | -1.05 | 40.3% (inactive) |
| COc1ccccc1NC(=O)CSc1nnc(Cn2nnc(-c3ccccc3)n2)n1-c1ccccc1 | -5.84 | -2.51 | 2.46 | 3.99 | 61.9% (active) |
| CCC(C)(C)c1ccc(OCC(=O)N(C)C)c(C(C)(C)CC)c1 | -18 | -18.7 | -1.65 | -11.3 | 18.5% (inactive) |
| COC(=O)c1sc2[nH]c(=S)n(N)c(=O)c2c1C | 68.1 | 67.4 | 67.6 | 66.3 | 70.6% (inactive) |
| Cc1cccc2cc(CN(Cc3cccs3)C(c3nnnn3C3CCCC3)C(C)C)c(=O)[nH]c12 (stereo not given) | -2.3 | -6.33 | 1.55 | 3.32 | 59.5% (active) |
| CCCCCn1c(SCCC(C)C)nc2c1c(=O)[nH]c(=O)n2C | -16.3 | -18.1 | 1.4 | -0.767 | 59.3% (active) |
| CCN1CCN(c2c(Cl)cccc2NC(=O)c2ccc(Br)o2)CC1 | 9.56 | -6.35 | 8.3 | 10.5 | 45.8% (inactive) |
| CCOC(=O)C(CC)Sc1ncnc2c1nnn2-c1ccc(F)cc1 (stereo not given) | -7.74 | 17 | 0.993 | 2.03 | 50.7% (active) |
| CC1(C)CC2CC(C)(CN2c2ncnc3ccc(Br)cc23)C1 (stereo not given) | -0.537 | -0.287 | 6.56 | 5.43 | 25.7% (inactive) |
| CCc1ccccc1NC(=O)/C(=C/c1ccccc1)c1ccccc1 | -11.7 | 34 | -0.563 | -0.623 | 53.6% (inactive) |
| CCOc1ccc(NC(=O)CSc2ncnc3c2sc2ccccc23)cc1 | 80.8 | 81.1 | 79.9 | 80.1 | 77.7% (inactive) |
| O=c1c2ccccc2nc2n1C1(CCCCC1)Cc1ccccc1-2 | -3.33 | -1.27 | 0.00333 | -4.35 | 55.1% (active) |
| O=c1[nH]c(CSc2ncc(-c3ccc(F)cc3)n2Cc2ccco2)nc2ccccc12 | -12.9 | -5.45 | -6.27 | -5.69 | 39.9% (inactive) |
| Cc1cccc(Cn2c(N3CCN(c4ccccc4)CC3)nc3c2c(=O)n(C)c(=O)n3C)c1 | -5.29 | -6.91 | 5.21 | 1.06 | 54.8% (active) |
| CCOC(=O)C1=C(CN2CCc3ccccc32)NC(=O)NC1c1ccc(Cl)cc1 (stereo not given) | -13 | -5.75 | -12.2 | -1.26 | 42.4% (inactive) |
| CC[C@@H]1Cc2cc(O)ccc2C2=C1c1ccc(O)cc1C[C@H]2CC | -0.0767 | -11.7 | 6.45 | 2.02 | 34.5% (inactive) |
| CCCCOc1ccc(-c2nnc(-c3ccco3)o2)cc1 | -1.8 | -7.34 | 3.34 | 3.09 | 50.4% (active) |

| SMILES | cAMP induction [1, 3] [%] | cAMP induction [1, 4] [%] | cAMP induction [1, 5] [%] | cAMP induction [1, 6] [%] | cAMP induction [2] |
| --- | --- | --- | --- | --- | --- |
| Cc1nc2ccccc2c(-c2ccccc2)c1C(=O)c1ccccc1 | 2.31 | 4.97 | -6.03 | -0.11 | 88.9% (active) |
| CC1CCN(c2nc3c(c(=O)[nH]c(=O)n3C)n2CCCc2ccccc2)CC1 | 4.8 | -2.72 | -1.35 | -0.403 | 42.2% (inactive) |
| O=c1c2ccccc2c(-c2ccccc2)nn1Cc1ccccc1 | 1.05 | 4.51 | -1.54 | -0.867 | 78% (active) |
| O=C(Nc1ccccc1N1CCCCC1)c1cccc(F)c1 | 20.9 | -8.46 | -6.32 | -1.46 | 54.4% (active) |
| COc1c2c(cc3occ(-c4ccc5c(c4)OCO5)c(=O)c13)OC(C)(C)C=C2 | -0.877 | -13.4 | 2.3 | 4.12 | 46.1% (inactive) |
| COc1ccc(C)c(Cn2c(-c3nonc3N)nc3ccccc32)c1 | 4.7 | -6.52 | 1.9 | 1.52 | 69.6% (active) |
| CSc1nc2ccccc2c(=O)n1Cc1ccc(F)cc1 | 1.87 | 10 | -3.28 | 0.81 | 44.6% (inactive) |
| CSc1ncnc2sc(C)c(C)c12 | 5.89 | 2.78 | 5.03 | 0.0167 | 42.1% (inactive) |
| Oc1ccc(/C=N/N(Cc2ccccc2)c2ccccc2)cc1 | -13.7 | -14.9 | -0.103 | 2.51 | 55.2% (active) |
| Cc1ccc(C(=O)c2c(NC(=O)c3ccncc3)sc3c2CCCC3)cc1 | 4.56 | -17.1 | 0.45 | 3.43 | 54.2% (active) |
| CC(C)(C)c1nc2ccccc2c(=O)n1N1C(=O)c2ccccc2C1=O | -2.16 | 4.41 | 5.06 | 3.57 | 36.9% (inactive) |
| Cc1cc(NC(=O)CN2CCCC(C)C2)n(-c2nc3ccccc3s2)n1 (stereo not given) | 16.2 | 6.5 | -2.07 | -6.69 | 50.7% (active) |
| COC(=O)C1=C(C)N(C)C(C)=C(C(=O)OC)C1c1cccc(Br)c1 | -5.89 | 5.82 | -5.28 | 1.49 | 46% (inactive) |
| O=C(COC(=O)c1ccccc1)Nc1ccccc1Sc1ccccc1 | 5.14 | -16.3 | -4.67 | -4.62 | 66.8% (active) |
| CCOC(=O)c1c(C2CC2)csc1NC(=O)CSCc1c(C)noc1C | -15.3 | -5.42 | -2.02 | 2.56 | 48.8% (inactive) |
| O=C(Nc1ccccc1N1CCCCC1)c1ccc2nccnc2c1 | -20.6 | -12.3 | -1.35 | -3.85 | 56.9% (active) |
| CCOCC(=O)Nc1sc2c(c1C(=O)OCC)CCCC2 | -16 | 3.07 | 3.98 | 1.75 | 40.6% (inactive) |
| CCOC(=O)c1c(N)nn(C(=O)c2ccccc2)c1-c1ccccc1 | -2.57 | -8.03 | 0.963 | -2.53 | 53.3% (active) |
| CC(C)NC(=S)NN=C1CCCCCCCCCCC1 | 1.01 | 7.6 | 2.87 | -7.59 | 54.8% (active) |
| O=c1c2ccccc2c(-c2ccc(Br)cc2)nn1Cc1ccccc1 | 4.3 | 8.28 | -3.64 | 0.753 | 72.8% (active) |
| O=C(CN1CCCCC1)N1c2ccccc2Sc2ccc(C(F)(F)F)cc21 | -11.3 | -1.41 | -5.21 | -5.14 | 47.3% (inactive) |
| CN(C)Cc1ccc(F)cc1Sc1cc(Cl)ccc1Cl | -1.47 | -10.1 | -3.1 | 2.77 | 45.2% (inactive) |
| Cc1ccccc1-c1n[nH]c(=S)n1/N=C/c1ccc(-c2ccccc2Br)o1 | 18.4 | 14.3 | 22.4 | 19.4 | 57.9% (active) |
| O=c1cc(N2CCCCC2)c(-c2ccccc2)nn1Cc1cccc(F)c1 | -7.11 | -13 | 3.15 | 3.46 | 79.6% (active) |
| CC1(C)Cc2nc3sc4c(SCC(=O)NC(c5ccccc5)c5ccccc5)ncnc4c3cc2CO1 | 71.8 | 71.7 | 70.8 | 70 | 68.6% (inactive) |
| Cc1ccccc1C(=O)Nc1ccccc1Sc1ccccc1 | -6.34 | -0.06 | -1.62 | -1.24 | 73.7% (active) |
